# Most compounds without a hit are left out; they make up all but 2.3% or so of the library.
# 697 NFkB inh – inhibitors of the PMA/ionomycin-induced NF-kB reporter in 697 B cells; 697 B-cell NF-kB luciferase reporter, 16 h; inhibition, % at 4 µM; actives 0.33% (n = 330,000); in the data active means inhibition above about 35%
# Gli-Sufu block – antagonists of Gli-Sufu signaling. actives 0.74% (n = 340,000). Sufu-KO-LIGHT fibroblasts, Gli luciferase reporter luminescence. inhibition, % at 5 µM;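 active means inhibition above about 55%, limit read from the data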;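 further: 0% = DMSO-treated cells and 100% = wells with medium but no cells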
# Jurkat NFkB inh – inhibitors of the PMA/ionomycin-induced NF-kB reporter in Jurkat cells; PMA/ionomycin-induced NF-kB luciferase reporter, luminescence; inhibition, % at 4 µM; actives 0.53% (n = 330,000); AID 435003; in the data active means inhibition above about 50%
# aSyn UTR inh – MLPCN primary screen, SNCA 5' untranslated region | alpha-synuclein 5'UTR reporter, inhibitor activity | AID 1813 | actives 0.82% (n = 300,000) | inhibition, % (tested at 7.5 µM); in the data active means inhibition above about 60%;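 further: H4 neuroglioblastoma cells stably carrying SNCA 5'UTR luciferase fusion; 0% = DMSO wells and 100% = positive control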
# Shn3 3UTR inh – Schnurri-3 reporter inhibition in Clone20 osteoblasts; Clone20 osteoblast Shn3 3'UTR firefly luciferase, 24 h; inhibition, % at 12.5 µM; actives 0.52% (n = 360,000);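 active means mean inhibition of at least 75% with every replicate also reaching 75%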;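 further: 0% = median of neutral control wells and 100% = pilot-screen positive control compound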
# H9c2 TAG inh – inhibitors of triacylglycerol accumulation; H9c2 cells, Nile Red lipid (TAG) fluorescence; cells loaded with 200 µM oleic acid; inhibition, % at 12.5 µM; actives 0.66% (n = 230,000); AID 651582;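 active means pattern-corrected inhibition of lipid staining of at least 50% with the nuclear-stain viability signal not falling by more than 50%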;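 further: 0% = DMSO wells and 100% = triacsin C control wells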
# Gli-Sufu confirm – Gli-SUFU antagonism confirmation, single concentration | shares compounds with Gli-Sufu block | Sufu-KO-LIGHT cells, Gli luciferase reporter, luminescence | inhibition, % at 5 µM | actives 40% (n = 2,500);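 active means mean inhibition at 5 µM reaching about 45%, limit read from the data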;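 further: plate controls were DMSO-treated cells for no effect and wells lacking cells for full effect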
# Gli cytotox – cytotoxic in Gli-SUFU antagonist counter-screen; shares compounds with Gli-Sufu block; Sufu-KO-LIGHT cells cytotoxicity, ATP luminescence; cytotoxicity, % at 5 µM; actives 32% (n = 2,500); AID 651994;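 active means mean cytotoxicity at 5 µM above about 25%, limit read from the data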;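 further: cells exposed to compound overnight for roughly 16 to 18 hours; plate controls were DMSO wells with cells for no effect and medium without cells for full effect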
# Wnt3a cs – inhibits Wnt3a reporter, counter-screen for Gli-SUFU antagonists | Wnt-LIGHT cells, Wnt3a-driven luciferase reporter, luminescence | actives 20% (n = 2,500) | shares compounds with Gli-Sufu block | inhibition, % at 6.25 µM;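 active means mean inhibition above about 25%, limit read from the data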
# Starred values were filed as active, the others as inactive; . = not tested or not shown.
SMILES,697 NFkB inh,Gli-Sufu block,Jurkat NFkB inh,aSyn UTR inh,Shn3 3UTR inh,H9c2 TAG inh,Gli-Sufu confirm,Gli cytotox,Wnt3a cs
CN(C)c1ccc(S(=O)(=O)N2CCCCC2)cc1NC(=O)COc1ccccc1F,-14,-4,-4,20,0,-11,.,.,.
CCC(=O)Nc1cccc(-n2nnnc2SCC(=O)N2CCCCC2)c1,-1,59*,-15,-49,9,-6,7,15,1
CN(CC(=O)Nc1ccc(Cl)c(C(F)(F)F)c1)C(=O)Cc1cccs1,-21,6,-5,-3,7,-63,.,.,.
CCCCn1nnnc1NCc1cccs1,-1,7,-1,12,-6,.,.,.,.
O=C(Nc1ccc(Br)cc1)c1ccc(F)c(S(=O)(=O)NCc2cccs2)c1,-16,51,34,7,84,-28,52*,43*,1
COc1ccc(NS(=O)(=O)c2ccc(N3CCOCC3)c(N)c2)cc1,-25,62*,25,.,84,-47,61*,26*,28*
c1ccc(Nc2nc(N3CCOCC3)nc(N3CCOCC3)n2)cc1,18,9,-26,26,25,46,.,.,.
Cc1ccc(NC(=O)c2cccc(OCc3c(C)noc3C)c2)c(C)c1,-3,-1,3,10,19,13,.,.,.
C/C(=N\O)C(C)(C)Nc1ccccc1F,4,96*,-1,11,-4,6,10,13,-27
Cc1cc(NC(=O)CCSc2nc(-c3ccco3)cc(C(F)(F)F)n2)no1,8,-1,8,20,20,16,.,.,.
COc1ccc2cc3cc(C(=O)N4CCN(C5CCCCC5)CC4)oc3nc2c1,19,53,0,-32,-7,.,26,36*,-23
CN(C)P(=O)(Nc1cccc2ccccc12)Nc1cccc2ccccc12,-15,51,6,.,88*,-16,29,16,-34
COc1ccc2nc(NC(=O)Cc3cccs3)sc2c1,-66,10,-56,-132,-53,1,.,.,.
O=C(NCCc1ccc(F)cc1)c1ccc2c(=O)n3c(nc2c1)CCC3,-21,96*,-32,-71,-77,15,-8,14,-114
Cc1cccc2sc(N(CCCN(C)C)C(=O)CN3C(=O)c4ccccc4C3=O)nc12,22,2,10,-15,-14,-6,.,.,.
N#CCSc1nc2c(cc1C#N)CCCC2,-6,15,-21,4,-3,.,.,.,.
CCOC(=O)C1CCCN(C(=O)CCn2nc(-c3ccccc3)ccc2=O)C1 (stereo not drawn),-3,56*,-4,2,20,.,26,15,-7
Cc1cc(/C=N/n2cnnc2)c(C)n1-c1ccc(OCc2ccc(F)cc2)cc1,-93,74*,7,-73,77,.,74*,28*,22
CCOC(=O)N1CCN(C(=O)C2CCN(S(=O)(=O)CC)CC2)CC1,9,-1,4,4,-12,.,.,.,.
Cc1ccc(S(=O)(=O)N2CCN(c3ccc(N4CCOCC4)nn3)CC2)cc1[N+](=O)[O-],8,5,2,18,7,8,.,.,.
CCOC(=O)C1CCN(C(=O)c2cc(S(=O)(=O)N(C)C)ccc2N2CCCC2)CC1,12,-4,-2,0,0,-27,.,.,.
COc1ccc(S(=O)(=O)NCc2ccco2)cc1C(=O)N1CCCCC1,18,24,8,9,-4,.,.,.,.
COc1cc(/C=C2\SC(=S)N(CCC(=O)Nc3cccc(O)c3)C2=O)cc(OC)c1OC,9,-2,6,-15,38,1,.,.,.
NC(=O)c1ccc(N2CCN(c3ccccc3O)CC2)c([N+](=O)[O-])c1,-23,26,1,21,34,15,.,.,.
O=C(Nc1ccc2nc3n(c(=O)c2c1)CCCC3)c1ccccc1F,5,-24,-39,-67,-41,.,.,.,.
SMILES,697 NFkB inh,Gli-Sufu block,Jurkat NFkB inh,aSyn UTR inh,Shn3 3UTR inh,H9c2 TAG inh,Gli-Sufu confirm,Gli cytotox,Wnt3a cs
Cn1cc(P(=O)(N2CCOCC2)N2CCOCC2)cc1P(=S)(N1CCOCC1)N1CCOCC1,-4,-4,-8,1,7,11,.,.,.
Cc1ccc(C=C2C(Cl)=C(Cl)C(Cl)=C2Cl)cc1,4,6,0,-29,.,.,.,.,.
CCN(CC)CCCNC(=O)C1c2ccccc2C(=O)N(CCOC)C1c1ccc(F)cc1 (stereo not drawn),7,3,4,-3,15,-1,.,.,.
C=CCNc1ncnc2c1[nH]c1ccc(C)cc12,-147,5,-89,-184,18,.,.,.,.
CC(=O)NC(Cc1ccccc1C)C(=O)NC1CCN(C(=O)NCc2ccccc2)CC1 (stereo not drawn),18,58*,10,8,11,.,22,2,-2
CCC(C)NS(=O)(=O)c1ccc(S(=O)(=O)N2CCCC3(CCCCC3)C2)cc1 (stereo not drawn),-11,53,33,32,86*,.,43,26*,6
COc1ccc2c(C)cc(SCC(=O)c3ccc4c(c3)OCO4)nc2c1,-4,64*,-17,-24,-9,.,27,14,5
Cc1c(C(=O)OCC(=O)N2CC(=O)Nc3ccccc32)oc2ccccc12,-3,94*,-11,-12,5,3,12,14,-35
CCC(C)OC(=O)C[N+](C)(C)CCOC1CC2CCC1(C)C2(C)C (stereo not drawn),-9,73*,-1,-6,63,.,71*,36*,9
CC(C)(C)NC(=O)c1cccc(NC(=O)c2ccc(NC(=O)c3ccco3)cc2)c1,-13,75*,-18,-45,11,.,18,12,-87
CCc1cccc2c(C(=O)COC(=O)c3nn(C)c(=O)c4ccccc34)c[nH]c12,-12,99*,-7,2,-7,10,30,6,-86
COc1ccc(/C=N/n2c(C)nc3ccccc3c2=O)cc1,-19,-19,-18,-25,-52,.,.,.,.
CCC(C(=O)NCCN1CCN(C)CC1)n1c(C)c2cnn(-c3ccccc3)c(=O)c2c1C (stereo not drawn),0,94*,2,-12,-2,21,10,24,-9
Cc1ccc(N/C=C/C(=O)c2ccc(C)cc2)cc1,-135,-82,-142,-241,-63,-3,.,.,.
COc1cc(C2C3=C(COC3=O)OC(C)(C)Oc3cc4c(cc32)OCO4)cc(OC)c1OC (stereo not drawn),.,45,.,.,-1,27,.,.,.
